Compounds with a hit are over-represented: about 19% of the library has one in this group of screens.
Shiga toxin inh = Shiga toxin inhibition; Vero cells, Shiga toxin protein synthesis inhibition reporter; inhibition, % at 38.7 µM; 9.2% of 290,000 active; AID 2315; in the data active = inhibition mostly above about 28%, no sharp cut-off; inactive = mostly below about 43%; note: 0% is about no effect
SARS PLP yeast = SARS-CoV PLP inhibition in yeast | S. cerevisiae expressing SARS-CoV PLpro, growth rescue | Potency, µM (top dose mostly 32.9 µM), inactives show top-dose activity, positive = growth rescue, most hits filed as activators | 0.19% of 330,000 active | AID 485353; calls by dose curve; note: potency is the fitted concentration of half-maximal effect; 0% is about no effect; nearly all actives have a fitted effect of over 55% in size
Cycloheximide cs = affects cycloheximide protein synthesis inhibition readout, counter-screen | cell reporter, cycloheximide protein synthesis inhibition counterscreen | max response, % | 12% of 300,000 active; in the data active = max response mostly above about 13%, no sharp cut-off; inactive = mostly below about 14%; note: read at 38.3 µM for the half of the compounds with a filed dose; 0% is about no effect
Pf growth 96h = P. falciparum growth inhibition at 96 hour, primary screen for plastid delayed-death inhibitors. P. falciparum luciferase reporter growth, 96 h. Potency, µM (top dose mostly 28.7 µM), without a hit: at the highest dose activity change, negative = inhibition, hits mostly inhibitors. 6.9% of 320,000 active. AID 504834; note: potency is the fitted concentration of half-maximal effect; % is set by controls: 0 for no effect and ±100 for the full control effect
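Two parasite generations (96 h, 37 C, 5% CO2) of compound exposure in infected erythrocytes (0.05% parasitemia, 2% hematocrit). Luciferase-reporter P. falciparum; decreased luminescence indicates inhibited growth, aimed at apicoplast-acting delayed death.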
Pf growth 48h = P. falciparum growth inhibition at 48 hours (one generation); P. falciparum luciferase growth in erythrocytes, 48 h; Potency, µM (top dose mostly 28.7 µM), without a hit: at the highest dose activity change, negative = inhibition, usual class: inhibitors; 5.9% of 310,000 active; AID 504832; note: potency is the fitted concentration of half-maximal effect; % is set by controls: 0 for no effect and ±100 for the full control effect
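Parasite viability was followed by luminescence of a genomically integrated firefly luciferase. Cultures held 0.1% parasitemia at 2% hematocrit (final), incubated under 5% CO2 at 37 C.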
AMA1-RON2 inh = disrupts binding of P. falciparum AMA1 to RON2; AlphaScreen AMA1-biotinylated RON2 peptide binding; Potency, µM (top dose mostly 58.2 µM), for inactives: top-dose activity change, negative = inhibition, actives largely listed as inhibitors; 0.2% of 360,000 active;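 note: potency is the fitted concentration of half-maximal effect; 0% = vehicle wells and -100% = peptide control; nearly all actives have a fitted effect of over 45% in size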
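AMA1 (3D7) with his tag at 25 nM final met compounds first, then biotinylated RON2 peptide at 25 nM; detection used donor plus acceptor beads, 10 µg/mL apiece, read by AlphaScreen after 30 min at room temperature.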
An asterisk follows results filed as active; i = inactive; ? = inconclusive; . = no result given; + = active, no number; ! = not confirmed by another sample; [ ] = remark or other dose. Unless noted, calls come from the whole dose curve; as a rule, active = well fitted curve in the direction sought with a large enough effect; inconclusive = small, poorly fitted or top-dose-only effect, or another doubt; inactive = no such curve, though single readings can be large; an effect the other way counts as inactive or inconclusive.

SMILES | Shiga toxin inh | SARS PLP yeast | Cycloheximide cs | Pf growth 96h | Pf growth 48h | AMA1-RON2 inh
Cc1cccc(C(=O)NC2CCN(S(=O)(=O)c3ccccc3F)CC2)c1 | 15.9 | 5.6% | -1.2 | -11.2% | ? | -2.4%
CCOc1ccc(S(=O)(=O)N2CCOCC2)cc1NC(=O)CN1C(=O)NC(C)(c2ccccc2)C1=O (stereo unspecified) | . | 2.3% | . | ? | ? | -13.4%
CNC(=O)N/N=C(\N)c1ccccn1 | 36.9 | 0.0% | 18.8* | 68.4% | 57.9% | 121.8%
CC(C)Cc1cc(CN2CCC(CO)(Cc3ccccc3)CC2)[nH]n1 | -2.5 | -1.1% | 9.3 | ? | -9.8% | 1.5%
Cc1ccc(CNC(=O)CC(C)S(=O)(=O)c2cc3c(cc2C)NC(=O)CO3)cc1 (stereo unspecified) | 13.2 | 5.4% | -1.1 | ? | 7.4% | -3.3%
N#C/C(=N\Nc1ccc(Cl)cc1)C(=N)N1CCCCC1 | + | -2.5% | 22.6 | 375.9% | 255.2% | -0.6%
CCOc1cccc(NC(=O)C2CC(=O)N(C)C(=Nc3cccc(F)c3)S2)c1 (stereo unspecified) | 14.9 | -7.4% | 1.4 | ? | ? | -11.9%
COc1ccc(-c2nc(-c3cccnc3)no2)cc1 | 59.2* | 1.4% | 45.1* | 258.4% | 140.5% | 2.0%
COC(=O)[C@]1(C)N[C@H](CN(C)C(=O)Nc2ccc(OC)cc2)[C@@H]2C(=O)N(Cc3ccccc3)C(=O)[C@@H]21 | . | -4.9% | . | . | . | -4.8%
CCOc1ccccc1/C=N/NC(=O)c1cc(C(C)C)[nH]n1 | 65.5* | -1.9% | 36.4* | 3.8% | -0.9% | -7.1%
CCCCC1C(=O)N(c2ccccc2)N(c2ccc(O)cc2)C1=O (stereo unspecified) | . | . | . | 21.6% | 9.3% | -3.3%
Cc1cc(C)c(-c2csc(NC(=O)/C=C/c3cccs3)n2)c(C)c1 | -10.5 | -11.4% | -5.3 | 11.7µM* | -20.3% | -0.6%[2.32 µM]
C=C1[C@@H](OC(C)=O)CC[C@]2(C)[C@@H]1C[C@@H]1C[C@H](OC(C)=O)C(C)=C([C@@H](OC(C)=O)[C@@H]2OC(C)=O)C1(C)C | -8.2 | -1.1% | -1.3 | 7.38µM* | 6.57µM* | -5.6%
c1ccc(-c2csc(NC3=NCCCCC3)n2)cc1 | 35.4 | 1.9% | 42.8* | 90.5% | 89.3% | 9.0%
COc1cccc(C(=O)CSc2nc3ccccc3n2CC(=O)N(C(C)C)C(C)C)c1 | 11.2 | 0.7% | -1.6 | 106.9% | -4.6% | 9.8%
CCOC(=O)C1CCCN(C(=O)c2cn(C)c3ccc(S(=O)(=O)N4CCCC4)cc3c2=O)C1 (stereo unspecified) | -12.0 | 4.8% | -3.0 | -24.3% | -21.3% | 6.4%
O=C(O)CCCN1C(=O)C(=O)/C(=C(/O)c2ccc(Cl)cc2)C1c1ccccc1 (stereo unspecified) | 28.1 | 0.6% | -3.2 | 62.7% | 44.2% | 0.0%
COCCn1c(SC(C)C(=O)Nc2ccc3c(c2)OCCO3)nc2ccccc2c1=O (stereo unspecified) | 13.6 | 6.0% | -2.4 | 13.1µM* | ? | -0.8%
COc1c(NC(C)=O)c2ccccc2c2ccccc12 | -8.4 | -1.2% | -1.7 | -1.4% | 7.1% | -3.0%
O=c1cc(CSc2ccccc2)[nH]c2ccccc12 | -4.2 | 0.1% | 2.2 | 27.8% | 10.4µM* | -4.1%
Cc1cc(O)ccc1Nc1cc(-c2cccc(N)c2)ncn1 | . | . | . | . | . | -0.7%
CCN1CCN(C(=O)C2CCN(S(=O)(=O)N3CCC4(CC3)OCCO4)CC2)CC1 | -3.5 | 2.5% | -4.3 | 30.4% | 113.8% | -4.1%
Cc1ccc(C)n1-c1ccc(C(=O)NN)cc1 | -1.2 | 8.7% | 8.9 | 0.0% | ? | 5.0%
COc1ccccc1CNC(=O)c1oc2ccc(S(=O)(=O)N3CCOCC3)cc2c1C | 19.2 | -5.6% | -0.9 | 1.1% | ? | -9.5%
COC(=O)c1ccc(CN(C)S(=O)(=O)c2cccs2)cc1 | 76.0* | -0.3% | 55.8* | 43.5% | 44.0% | -25.0%
SMILES | Shiga toxin inh | SARS PLP yeast | Cycloheximide cs | Pf growth 96h | Pf growth 48h | AMA1-RON2 inh
Cc1cccc(C)c1OCC(=O)Nc1cc(Cl)ccc1-n1cncn1 | . | . | . | 13.1µM* | 13.1µM* | -2.8%
NC(=O)c1cc2c3ccccc3ccn2c1-c1ccccc1 | 94.0* | -4.6% | 52.0* | -58.0% | -1.3% | 15.4%
CN(c1ccccc1)C1CCCCC1NS(=O)(=O)c1ccc(Cl)cc1 (stereo unspecified) | -7.4 | -84.8% | 0.5 | ? | 6.57µM* | -11.3%
COC(=O)c1ccccc1NC(=O)CSc1nncn1C | 3.8 | -0.1% | 3.3 | -3.5% | 11.7µM* | -0.9%
CCN1C(=O)[C@H]2[C@@H](c3ccc(C)cc3)N[C@]3(CCCN(Cc4ccco4)C3=O)[C@H]2C1=O | . | . | . | . | . | 16.1%
CCn1cc(C(=O)N2CCc3ccccc32)c(=O)c2cc(S(=O)(=O)N3CCCC3)ccc21 | -14.8 | 16.0% | -3.1 | 11.7µM* | ? | -15.4%
COc1cccc(/C=N/NC(=O)C(=O)NCc2ccco2)c1O | -4.8 | -0.3% | -0.9 | -0.2% | -25.3% | -26.1%
CCOC(=O)C1CCCN(C(=O)c2cnn3c(C(F)(F)F)cc(-c4ccccc4)nc23)C1 (stereo unspecified) | -2.4 | 16.0% | -4.2 | . | 9.28µM* | -19.6%
O=c1cc(C2CCCCC2)[nH]c(=O)[nH]1 | . | . | . | . | . | 14.6%
Cc1ccc(CS(=O)(=O)c2nc3c(c(N(C)C)n2)CCCC3)cc1 | -1.9 | 0.9% | -2.4 | ? | 0.0% | 19.9%
CC1CCN(C(=O)CCl)CC1 | 14.5 | ? | -3.9 | 5.86µM* | 5.22µM* | -2.7%
O=C1CCCCC2CCCCN12 (stereo unspecified) | i | . | 8.5 | . | . | .
Cc1c(CCN)ccc2c1[nH]c1ccccc12 | 22.8 | -1.7% | 17.4* | ? | 10.4µM* | 3.8%
Cc1ccc2nc(-c3ccccn3)cc(C(=O)Nc3ccc(S(=O)(=O)N4CCOCC4)cc3)c2c1 | -19.1 | 14.8% | -3.1 | 20.5% | 13.1µM* | 14.4%
CC(C)CN(/C=N/c1sc2c(c1C#N)CCCCC2)CC(C)C | -4.3 | -8.4% | -2.2 | ? | . | -9.9%
CC(C)Cn1c(N)c(C(=O)COC(=O)c2cc(C(F)(F)F)nc3c(C(F)(F)F)cccc23)c(=O)n(C)c1=O | -4.8 | -0.5% | -1.9 | -1.8% | -7.7% | .
COC(=O)CSc1nc2ccc(N)cc2s1 | 25.5 | -1.8% | 18.8* | 3.0% | 11.4% | -8.1%
CCOc1ccc2nc(NC(=O)c3ccccn3)sc2c1 | 45.1* | -0.9% | 24.2* | -96.8% | -9.4% | 48.2%
COc1ccc(C2N(c3ccccc3)CCN2c2ccccc2)cc1O | 59.0* | -1.8% | 26.0* | 16.7% | 21.9% | ?
O=S(=O)(Nc1nc2ccccc2nc1Nc1cccc(S(=O)(=O)N2CCCCC2)c1)c1ccccc1 | -5.4 | 7.1% | -3.6 | 2.08µM* | 8.28µM* | -0.2%
O=C(/C=C/c1ccccc1)NC1CC2CCC1C2 (stereo unspecified) | 106.1* | -49.9% | 44.8* | -13.1% | -1.9% | 19.0%

Assay outcomes: PubChem BioAssay, National Center for Advancing Translational Sciences (NCATS)
